Where “and” joins values, the source holds several entries; their conditions need not be identical. Equal entries are not always repeated. Out of some 5,500 compounds screened, about 2,000 (36%) were called active. Not shown: some 18% with an inconclusive outcome. Cut-off read from the data, not from the text of the source: active = normalized growth mostly below about 0.91 (no sharp cut-off); inconclusive = no clear call, values can overlap the other calls; inactive = mostly above about 0.92. The list shows a part of the results.
Experiment: chemical genetic growth profiling, strain panel (AID 1159580);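 note: tested at 20 µM; growth read once vehicle control cultures reached saturation at 30 °C; 1 = growth at the plate median or of vehicle wells; lower values mean less growth of the strain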
Conditions: S. cerevisiae deletion strains, growth OD

Measured: normalized growth

CC[C@H]1CN2CCc3cc(OC)c(OC)cc3C2C[C@@H]1CC1NCCc2cc(OC)c(OC)cc21 (some centres undefined)
inactive: locus YAL021C, strain ccr4, active compounds read low 0.988 | locus YAL026C, strain drs2, active compounds read low 0.989 | locus YAL030W, strain snc1, active compounds read low 0.983 | locus YBL061C, strain skt5, active compounds read low 1 | locus YBR009C, strain hhf1, active compounds read low 0.971 | locus YBR021W, strain FUR4, active compounds read low 1.02 | locus YBR023C, strain chs3, active compounds read low 0.987 | locus YBR171W, strain sec66, active compounds read low 0.996 | locus YBR229C, strain ROT2, active compounds read low 0.997 | locus YBR231C, strain swc5, active compounds read low 0.993 | locus YBR279W, strain paf1, active compounds read low 0.979 | locus YCL011C, strain gbp2, active compounds read low 0.983 | locus YCL016C, strain dcc1, active compounds read low 0.996 | locus YCL029C, strain bik1, active compounds read low 0.989 | locus YCL069W, strain vba3, active compounds read low 0.98 | locus YCR088W, strain abp1, active compounds read low 0.995 | locus YDL005C, strain med2, active compounds read low 0.988 | locus YDL035C, strain GPR1, active compounds read low 1.01 | locus YDL040C, strain nat1, active compounds read low 0.965 | locus YDL074C, strain BRE1, active compounds read low 1 | locus YDL101C, strain DUN1, active compounds read low 1.01 | locus YDL134C, strain PPH21, active compounds read low 1 | locus YDL185W, strain tfp1, active compounds read low 1 | locus YDL192W, strain arf1, active compounds read low 0.987 | locus YDR001C, strain nth1, active compounds read low 0.982 | locus YDR069C, strain doa4, active compounds read low 0.946 | locus YDR101C, strain arx1, active compounds read low 0.988 | locus YDR137W, strain rgp1, active compounds read low 0.961 | locus YDR150W, strain NUM1, active compounds read low 1.02 | locus YDR159W, strain sac3, active compounds read low 0.899 | locus YDR162C, strain NBP2, active compounds read low 1.03 | locus YDR195W, strain ref2 0.914 | locus YDR297W, strain sur2, active compounds read low 0.979 | locus YDR318W, strain mcm21, active compounds read low 1.01 | locus YDR334W, strain swr1, active compounds read low 0.929 | locus YDR335W, strain msn5, active compounds read low 0.974 | locus YDR388W, active compounds read low 0.994 | locus YDR392W, strain spt3, active compounds read low 0.917 | locus YDR502C, strain sam2, active compounds read low 0.971 | locus YEL003W, strain gim4, active compounds read low 0.979 | locus YEL037C, strain rad23, active compounds read low 0.968 | locus YEL061C, strain CIN8 (second series), active compounds read low 0.978 | locus YEL061C, strain CIN8, active compounds read low 1.01 | locus YER015W, strain faa2, active compounds read low 0.979 | locus YER016W, strain bim1, active compounds read low 1.04 | locus YER110C, active compounds read low 0.996 | locus YER111C, strain swi4, active compounds read low 0.973 | locus YER155C, strain BEM2 (second series), active compounds read low 0.962 | locus YER155C, strain BEM2, active compounds read low 1.01 | locus YER167W, strain BCK2, active compounds read low 1.01 | locus YFR010W, strain ubp6, active compounds read low 0.956 | locus YGL078C, strain dbp3, active compounds read low 0.986 | locus YGL086W, strain mad1, active compounds read low 0.968 | locus YGL167C, strain pmr1, active compounds read low 0.96 | locus YGL173C, strain kem1, active compounds read low 0.962 | locus YGL227W, strain vid30, active compounds read low 0.983 | locus YGL240W, strain doc1, active compounds read low 0.945 | locus YGL248W, strain PDE1, active compounds read low 1.02 | locus YGL253W, strain hxk2, active compounds read low 0.95 | locus YGR078C, strain PAC10, active compounds read low 1.02 | locus YGR135W, strain pre9, active compounds read low 1.01 | locus YGR252W, strain gcn5, active compounds read low 1 | locus YHR013C, strain ard1, active compounds read low 0.941 | locus YHR027C, strain rpn1, active compounds read low 0.985 | locus YHR030C, strain SLT2, active compounds read low 1.01 and 1.04 | locus YHR079C, strain IRE1 (second series), active compounds read low 1 | locus YHR079C, strain IRE1, active compounds read low 1.12 | locus YHR094C, strain hxt1, active compounds read low 0.997 | locus YHR129C, strain ARP1, active compounds read low 1.01 | locus YHR142W, strain chs7, active compounds read low 0.972 | locus YHR200W, strain rpn10, active compounds read low 1.01 | locus YIL066C, strain RNR3, active compounds read low 0.993 | locus YIL073C, strain SPO22, active compounds read low 1.02 | locus YIL125W, strain kgd1, active compounds read low 0.995 | locus YIR030C, strain dcg1, active compounds read low 0.994 | locus YJL092W, strain hpr5, active compounds read low 0.987 | locus YJL095W, strain BCK1 (second series), active compounds read low 0.977 | locus YJL095W, strain BCK1, active compounds read low 1.04 and 1.05 | locus YJL115W, strain asf1, active compounds read low 0.962 | locus YJL129C, strain trk1, active compounds read low 0.983 | locus YJL134W, strain LCB3, active compounds read low 1.01 | locus YJL154C, strain vps35, active compounds read low 0.979 | locus YJL164C, strain tpk1, active compounds read low 0.978 | locus YJL166W, strain qcr8, active compounds read low 0.962 | locus YJL168C, strain set2, active compounds read low 1 | locus YJL187C, strain SWE1 (second series), active compounds read low 1.02 | locus YJL187C, strain SWE1, active compounds read low 0.979 | locus YJR043C, strain POL32, active compounds read low 1.02 | locus YJR066W, strain TOR1, active compounds read low 0.996 | locus YKL068W, active compounds read low 1.01 | locus YKL085W, strain MDH1 (second series), active compounds read low 1.02 | locus YKL085W, strain MDH1, active compounds read low 1.02 | locus YKL160W, strain elf1, active compounds read low 1.01 | locus YKR001C, strain vps1, active compounds read low 1 | locus YKR026C, strain gcn3, active compounds read low 0.986 | locus YKR091W, strain srl3, active compounds read low 0.987 | locus YLL001W, strain dnm1, active compounds read low 0.985 | locus YLL026W, active compounds read low 0.992 | locus YLL041C, strain sdh2, active compounds read low 0.989 | locus YLR027C, strain aat2, active compounds read low 0.989 | locus YLR039C, strain RIC1, active compounds read low 1.01 | locus YLR058C, strain SHM2, active compounds read low 1.01 | locus YLR102C, strain apc9, active compounds read low 0.999 | locus YLR113W, strain HOG1, active compounds read low 1.06 | locus YLR221C, strain rsa3, active compounds read low 0.984 | locus YLR258W, strain gsy2, active compounds read low 0.985 | locus YLR262C, strain YPT6 (second series), active compounds read low 0.978 | locus YLR262C, strain YPT6, active compounds read low 1.06 | locus YLR268W, strain sec22, active compounds read low 0.98 | locus YLR320W, strain mms22, active compounds read low 0.948 | locus YLR330W, strain CHS5, active compounds read low 1.01 | locus YLR342W, strain FKS1 (second series), active compounds read low 0.987 | locus YLR342W, strain FKS1, active compounds read low 1 | locus YLR357W, strain rsc2, active compounds read low 0.967 | locus YLR370C, strain arc18, active compounds read low 0.98 | locus YLR371W, strain rom2, active compounds read low 0.994 | locus YLR384C, strain iki3, active compounds read low 0.972 | locus YLR418C, strain cdc73, active compounds read low 0.997 | locus YML016C, strain PPZ1, active compounds read low 1.01 | locus YML032C, strain rad52, active compounds read low 1.01 | locus YML120C, strain ndi1, active compounds read low 0.977 | locus YML124C, strain tub3, active compounds read low 0.994 | locus YMR058W, strain fet3, active compounds read low 0.986 | locus YMR078C, strain ctf18, active compounds read low 0.996 | locus YMR125W, strain sto1, active compounds read low 0.975 | locus YMR129W, active compounds read low 0.97 | locus YMR205C, strain PFK2, active compounds read low 0.935 | locus YMR223W, strain ubp8, active compounds read low 1.02 | locus YMR231W, strain pep5, active compounds read low 0.979 | locus YMR263W, strain SAP30, active compounds read low 1.02 | locus YMR307W, strain GAS1, active compounds read low 1.08 | locus YNL067W, strain RPL9B, active compounds read low 1.01 | locus YNL071W, strain lat1, active compounds read low 0.956 | locus YNL128W, strain TEP1, active compounds read low 1.01 | locus YNL183C, strain NPR1, active compounds read low 1 | locus YNL209W, strain ssb2, active compounds read low 0.99 | locus YNL233W, strain BNI4, active compounds read low 1.01 | locus YNL248C, strain rpa49, active compounds read low 0.961 | locus YNL250W, strain rad50, active compounds read low 1.01 | locus YNL271C, strain bni1, active compounds read low 0.998 | locus YNL298W, strain CLA4, active compounds read low 1 | locus YNL307C, strain MCK1, active compounds read low 0.997 | locus YNL322C, strain KRE1 (second series), active compounds read low 0.983 | locus YNR049C, strain mso1, active compounds read low 0.967 | locus YNR052C, strain pop2, active compounds read low 1 | locus YOL006C, strain TOP1, active compounds read low 1.03 | locus YOL012C, strain htz1 1.06 | locus YOL147C, strain pex11, active compounds read low 0.994 | locus YOR001W, strain rrp6, active compounds read low 0.98 | locus YOR061W, strain CKA2, active compounds read low 1.02 | locus YOR069W, strain VPS5, active compounds read low 1.01 | locus YOR070C, strain gyp1, active compounds read low 1 | locus YOR080W, strain dia2, active compounds read low 0.926 | locus YOR083W, strain WHI5, active compounds read low 0.987 | locus YOR106W, strain vam3, active compounds read low 1.01 | locus YOR136W, strain idh2, active compounds read low 0.988 | locus YOR144C, strain elg1, active compounds read low 1 | locus YOR184W, strain ser1, active compounds read low 0.987 | locus YOR231W, strain MKK1, active compounds read low 1.05 | locus YOR265W, strain rbl2, active compounds read low 0.993 | locus YOR270C, strain vph1, active compounds read low 0.958 | locus YOR290C, strain snf2, active compounds read low 0.995 | locus YOR316C, strain cot1, active compounds read low 0.992 | locus YPL051W, strain arl3, active compounds read low 1.01 | locus YPL078C, strain atp4, active compounds read low 1 | locus YPL106C, strain sse1, active compounds read low 0.943 | locus YPL240C, strain hsp82, active compounds read low 0.991 | locus YPL241C, strain CIN2, active compounds read low 1.01 | locus YPL256C, strain CLN2, active compounds read low 1.07 | locus YPR119W, strain clb2, active compounds read low 1 | locus YPR141C, strain kar3, active compounds read low 1 | locus YPR163C, strain tif3, active compounds read low 0.985 | locus YPR167C, strain met16, active compounds read low 1 | strain wtn01, active compounds read low 0.96

Source: PubChem BioAssay AID1159580 (chemical genetic matrix, 2015)
